Data from PubChem BioAssay (NCI).
This is part of a sample that, as a whole, favours compounds with a hit. Of some 83,000 tested, about 20% had one in any assay.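 A percent growth of 40 corresponds to 60% growth inhibition; 0 means no net growth; -100 means all cells died. Active threshold: below 10.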 Active and inactive are the calls of the source.

The compounds below were run on SF-539 CNS (assay: NCI-60 one-dose screen, 48 h (100 = growth as untreated, 0 = no growth, -100 = all killed)). Details: 10 µM unless noted.

Row | SMILES | growth
1 | CCC(CC)N1C(=O)/C(=c2\sc3n(c2=O)NC2C(N=3)N(CC)C(=O)N2CC)c2ccccc21 (stereo not drawn) | 25.2% (inactive)
2 | CN1CCN(c2ccc(/C=N/Nc3nc4ccccc4c(=O)n3-c3ccccc3)cc2)CC1 | 101% (inactive)
3 | CC1=NC2=NC(=O)/C(=C3/N=C(C)C=C(c4ccccc4)N3N)NN2C(c2ccccc2)=C1 | 100% (inactive)
4 | Nc1ncc(-c2ccc3ncnc(N4CCc5cc(F)c(F)cc54)c3c2)cn1 | 18.9% (inactive)
5 | COc1ccc(Oc2ccc(/C=N/NC(=O)CSc3nc4ccccc4c(=O)n3-c3ccc(Cl)cc3)cc2)cc1 | 32.2% (inactive)
6 | COc1ccc2c(c1)Oc1nc(N)c(C#N)c(N)c1C2Sc1ccc(C)cc1 (stereo not drawn) | -34% (active)
7 | CC(=O)C1=C(C)NC(NN)=NC1c1cccc(Cl)c1 (stereo not drawn) | 98.6% (inactive)
8 | O=C(NNc1nc2cc(F)ccc2n2c(CO)ccc12)c1cnccn1 | 3.67% (active)
9 | NC(N)=Nc1ccc(Oc2cccc(NC(N)=Nc3ccc(Br)cc3)c2)cn1 | 48.7% (inactive)
10 | CCOC(=O)C1=NNC(c2ccc(Cl)cc2)C1C(=O)N1C(=S)NC(=O)C1CC(C)C (stereo not drawn) | 104% (inactive)
11 | CC/C(=C/c1c(O)cccc1OC)c1ccc2c(OC)cccc2[o+]1 | 98.5% (inactive)
12 | Cn1ccnc1C(=O)/C=C/c1ccc(CNC(=O)c2ccc(Cl)cc2)cc1 | -26.7% (active)
13 | COc1c(N2CC3CCCNC3C2)c(F)cc2c(=O)c(C(=O)N/N=C/c3ccc(F)cc3)cn(C3CC3)c12 (stereo not drawn) | 87.7% (inactive)
14 | CN(C)CCNC(=O)c1ccc(-c2nc3ccc4[nH]ncc4c3c3c2CCC3)cc1 | -31.2% (active)
15 | C=C(C=O)[C@@H]1CC[C@]2(COC(C)=O)CC[C@]3(C)C(CC[C@@H]4[C@@]5(C)CC[C@H](OC(C)=O)C(C)(C)[C@@H]5CC[C@]43C)[C@@H]12 (stereo partly drawn) | -50.2% (active)
16 | COc1c(N2CC3CCCNC3C2)c(F)cc2c(=O)c(C(=O)N/N=C/c3c[nH]c4ccccc34)cn(C3CC3)c12 (stereo not drawn) | 88.2% (inactive)
17 | COc1cc(C2N=C(NNc3ccccc3)NC(C)=C2C(C)=O)ccc1O (stereo not drawn) | 98.7% (inactive)
18 | CCCCCc1ccc(S(=O)(=O)Nc2cccc(-c3csc(NC(=O)CNCCN(C)C)n3)c2)cc1 | 91.1% (inactive)
19 | CCCCCc1ccc(S(=O)(=O)Nc2cccc(-c3csc(NC(=O)CCCCCN4CCN(CCO)CC4)n3)c2)cc1 | 67.3% (inactive)

Row | SMILES | growth
20 | CS(=O)(=O)Nc1cc(-c2ccc3ncc(C#N)c(NCc4ccccc4O)c3c2)cnc1Cl | -14.5% (active)
21 | CC(=O)N1C(=S)NC(=O)C1CC(C)C (stereo not drawn) | 102% (inactive)
22 | COc1cc(/C=C2\C(=O)Nc3ccccc32)ccc1OCc1ccc(Cl)cc1 | 98% (inactive)
23 | COc1cc2oc(-c3cccc(NC(=O)c4cc(N)ccc4Cl)c3)cc(=O)c2c(OC)c1OC | 94.8% (inactive)
24 | COc1ccc(Cn2cc3c(c2-c2cc(OC)c(OC)c(OC)c2)CCc2c(CN4CCCC4)noc2-3)cc1 | 0.316% (active)
25 | CCCCCc1ccc(S(=O)(=O)Nc2cccc(-c3csc(NCCN4CCN(C)CC4)n3)c2)cc1 | 76.4% (inactive)
26 | CCC1=Cc2cc(OC)ccc2OC12C=Cc1cc(OC)ccc1O2 (stereo not drawn) | -23.7% (active)
27 | CCCCCc1ccc(S(=O)(=O)Nc2cccc(-c3csc(NC(=O)CCCCCN4CCN(C)CC4)n3)c2)cc1 | 63% (inactive)
28 | N#Cc1cnc2ccc(-c3cnc4[nH]ncc4c3)cc2c1N1CCc2cc(F)c(Cl)cc21 | -27.1% (active)
29 | CC(C)C[C@@H]1N[C@@]2(C(=O)Nc3ccccc32)[C@@H](c2ccc(F)cc2)[C@@H]1C(=O)c1ccc(O)cc1 | 93.3% (inactive)
30 | O=C(NNc1nc2cc(F)cc(F)c2n2cccc12)c1cnccn1 | 7.61% (active)
31 | O=C(NNc1nc2cc(F)c(F)cc2n2cccc12)c1cnccn1 | 19.9% (inactive)
32 | O=C(CNc1nc(-c2cccc([N+](=O)[O-])c2)cs1)Nc1cccc([N+](=O)[O-])c1 | -29.6% (active)
33 | CC(Nc1c(C#N)cnc2ccc(-c3cnc(N)nc3)cc12)c1ccccc1 (stereo not drawn) | 2.6% (active)
34 | C=CCn1c(SCC(=O)Nc2ccc(C(=O)/C=C/c3ccc(Cl)cc3)cc2)nnc1-c1c[nH]c2ccccc12 | 75.8% (inactive)
35 | CCCCCc1ccc(S(=O)(=O)Nc2cccc(-c3csc(NC(=O)CN4CCN(C)CC4)n3)c2)cc1 | 82.9% (inactive)
36 | O=C(NCc1ncc[nH]1)c1ccc(-c2nc3ccc4[nH]ncc4c3c3c2CCCC3)cc1 | -2.48% (active)
37 | Cc1c(Cl)cccc1S(=O)(=O)Nc1ccc2c(c1)C(=O)N(C1CCC(=O)NC1=O)C2=O (stereo not drawn) | 102% (inactive)
38 | COC(=O)C1(C)CCC[C@]2(C)[C@H]3C[C@H]4C(C(C)C)=C[C@]3(CC[C@@H]12)[C@H]1[C@@H]4[C@@H](OC(=O)c2ccco2)CC[C@@H]1OC(=O)c1ccco1 (stereo partly drawn) | 103% (inactive)
